Screens (PubChem BioAssay)
NS1 inh: qHTS Assay for Inhibitors of Influenza NS1 Protein Function; hit rate 0.4% among 270,000; AID 2326, 2010; Potency, µM (doses to about 46.1 µM), inactives show at the top dose activity, positive = more growth; note: potency is the fitted concentration of half-maximal effect; actives are rising curves; nearly all actives have a fitted effect of over 50% in size
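In this qHTS, NS1 from influenza A is expressed in budding yeast, where it slows growth. Cells are switched from glucose to 2% galactose medium (pH 6.0, -URA), treated with compound, and growth recovery is read at OD600.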
Pf growth 96h: Primary qHTS for delayed death inhibitors of the malarial parasite plastid, 96 hour incubation; P. falciparum luciferase reporter growth, 96 h; Potency, µM (highest dose often 28.7 µM), without a hit: at the top dose activity change, negative = inhibition, actives largely listed as inhibitors; hit rate 6.9% among 320,000; AID 504834, 2011; active = well fitted inhibition curve with a large enough effect; inconclusive = small, poorly fitted or top-dose-only effect, or another doubt; inactive = no such curve, though single readings can be large or run the other way; note: potency is the fitted concentration of half-maximal effect; % is set by controls: 0 for no effect and ±100 for the full control effect
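Plates of compound plus infected erythrocytes (2% hematocrit, 0.05% parasitemia final) incubate 96 hours, 37 C, 5% CO2. Detection reagent added; reduced luminescence from the parasites' luciferase reporter flags inhibition.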
SARS PLpro yeast: qHTS of Yeast-based Assay for SARS-CoV PLP; hit rate 0.19% among 330,000; AID 485353, 2010; S. cerevisiae expressing SARS-CoV PLpro, growth rescue; Potency, µM (series often up to 32.9 µM), inactives show top-dose activity, positive = growth rescue, usual class: activators; note: potency is the fitted concentration of half-maximal effect; 0% is about no effect; nearly all actives have a fitted effect of over 55% in size
Pf growth 48h: Primary qHTS for delayed death inhibitors of the malarial parasite plastid, 48 hour incubation; hit rate 5.9% among 310,000; P. falciparum luciferase growth in erythrocytes, 48 h; Potency, µM (titrated, usually from 28.7 µM), for inactives: at the highest dose activity change, negative = inhibition, most hits filed as inhibitors; active = well fitted inhibition curve with a large enough effect; inconclusive = small, poorly fitted or top-dose-only effect, or another doubt; inactive = no such curve, though single readings can be large or run the other way; note: potency is the fitted concentration of half-maximal effect; % is set by controls: 0 for no effect and ±100 for the full control effect
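Firefly luciferase activity from engineered P. falciparum reports growth; inhibitors lower the luminescent signal. Cultures contained 2% hematocrit erythrocytes at 0.1% final parasitemia.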
Flu NS1 inh: Assay for Inhibitors of Influenza NS1 Protein Function: Hit Validation; activity change, negative = inhibition, % at 32.9 µM; influenza NS1 function cell assay, 15-point titration; 1,400 tested, under 10 active; shares compounds with NS1 inh; note: 0% is about no effect
Flu PR8 replic: Assay for Inhibitors of Influenza NS1 Protein Function: Influenza virus replication assay in MDCK cells infected with virus A/PR/8/34; shares compounds with NS1 inh; MDCK infected influenza A/PR/8/34, virus titer TCID50; active compounds read low; virus titer (log TCID50), log10 TCID50 at 5 µM; hit rate 30% among 95; call rule not given here
* = called active by the depositor; [ ] = remark or other dose. Compounds with a hit are over-represented: about 10% of the library has one in this group of screens. Unless noted, calls come from the whole dose curve.

For Cc1ccc(C)c(CS(=O)(=O)c2cn(CC(=O)N3CCCCC3)c3ccccc23)c1 the results were NS1 inh -4%, Pf growth 96h -90%, SARS PLpro yeast 8% and Pf growth 48h inconclusive.
C=CCn1c(SCc2ccccc2)nc(O)cc1=O was read as NS1 inh 6.3µM*, Pf growth 96h -55%, SARS PLpro yeast -8% and Flu NS1 inh 31.
For O=C(CSc1nnc(-c2ccc(O)cc2)n1-c1ccccc1)CC(=O)Nc1ccccc1 the results were NS1 inh 10µM*, Pf growth 96h -12%, SARS PLpro yeast -4%, Pf growth 48h -18% and Flu NS1 inh 23.
For COC(=O)c1ccc(/C=N/NC(=O)CC(=O)NC2CCCCC2)cc1 the results were Pf growth 96h 31%, SARS PLpro yeast -8% and Pf growth 48h 2%.
COc1ccc(C2CC(c3ccccc3Cl)Nc3ncnn32)cc1OC (configuration not stated) was read as NS1 inh 4.5µM*, Pf growth 96h 19%, SARS PLpro yeast -10%, Pf growth 48h -29% and Flu NS1 inh inconclusive.
Screening COc1ccc(C2C(C(=O)c3sc(C)nc3C)=C(O)C(=O)N2CCCn2ccnc2)cc1OC (configuration not stated) returned NS1 inh 1.8µM*, Pf growth 96h 17%, SARS PLpro yeast 4%, Pf growth 48h -8% and Flu NS1 inh -6.
`O=C(CCCOc1ccc(Cl)cc1)N1CCOCC1` gave NS1 inh 11µM*, Pf growth 96h 260%, SARS PLpro yeast -4%, Pf growth 48h 24% and Flu NS1 inh -21.
`CCc1noc(C)c1C(=O)OCC(=O)c1ccccc1OC` gave NS1 inh -7%, Pf growth 96h inconclusive, SARS PLpro yeast -3% and Pf growth 48h 3%.
Screening Cn1c(=O)c2c(SCC(=O)N3CCOCC3)nc(-c3ccccc3Cl)nc2n(C)c1=O returned NS1 inh 10%, Pf growth 96h inconclusive, SARS PLpro yeast 24% and Pf growth 48h -2%.
`CN(C)CC(O)COc1cccc(OCC(O)CN(C)C)c1` (configuration not stated) gave NS1 inh 7%, Pf growth 96h inconclusive, SARS PLpro yeast 3% and Pf growth 48h inconclusive.
Screening O=C(Nc1cc(Cl)ccc1N1CCOCC1)c1cccnc1Cl returned NS1 inh -3%, Pf growth 96h 14%, SARS PLpro yeast -3% and Pf growth 48h -42%.
Screening CCN(CC)CC(=O)c1c[nH]c2ccc(C)cc12 returned NS1 inh 1%, Pf growth 96h 50%, SARS PLpro yeast 14% and Pf growth 48h inconclusive.
`COc1ccc(/C=N/NS(=O)(=O)c2ccccc2)cc1OC(=O)c1ccc(C)cc1` gave NS1 inh 8.9µM*, Pf growth 96h 67%, SARS PLpro yeast 3%, Pf growth 48h 35% and Flu NS1 inh -5.
Screening CCN1CCN(c2ccc(S(=O)(=O)N3CCOCC3)cc2N)CC1 returned SARS PLpro yeast -1%.
For CCOC(=O)c1ccc(N2CCN(c3ccc(F)cc3)CC2)c(NC(=O)Nc2cccc(OC)c2)c1 the results were NS1 inh 6%, Pf growth 96h inconclusive, SARS PLpro yeast -17% and Pf growth 48h inconclusive.
`CC(NC(=O)c1ccc2c(c1)OCCO2)c1ccc(S(N)(=O)=O)cc1` (configuration not stated) gave Pf growth 96h 11%, SARS PLpro yeast 0% and Pf growth 48h 8%.
CC12CCC(C(=O)N(CSC(=S)N/N=C\c3ccccc3Cl)C1=O)C2(C)C (configuration not stated) was read as NS1 inh 10µM*, Pf growth 96h inconclusive, SARS PLpro yeast inconclusive, Pf growth 48h inconclusive, Flu NS1 inh inconclusive and Flu PR8 replic 6.5*.
COc1ccc(OC)c(/C=C/C(=O)c2ccc3c(c2)OCCO3)c1 was read as NS1 inh -31%, Pf growth 96h -11%, SARS PLpro yeast -6% and Pf growth 48h -30%.
`Cc1ccccc1Nc1nc(N)nc(CSCC(=O)Nc2cccc(Br)c2)n1` gave NS1 inh inconclusive, Pf growth 96h -13%, SARS PLpro yeast 12%, Pf growth 48h -5% and Flu NS1 inh -11.
For O=C(Cn1cc(/C=N/NC(=O)c2cccc3ccccc23)c2ccccc21)Nc1ccc(F)cc1 the results were NS1 inh 10µM*, Pf growth 96h inconclusive, SARS PLpro yeast 0%, Pf growth 48h inconclusive and Flu NS1 inh 8.
S=c1[nH]c2cc(Cl)c3cccnc3c2o1 was read as NS1 inh 4µM*, Pf growth 96h 51%, SARS PLpro yeast -4%, Pf growth 48h inconclusive and Flu NS1 inh 18.
COc1ccccc1OC(C)C(=O)Nc1ccc(S(=O)(=O)N2CCN(C)CC2)cc1 (configuration not stated) was read as NS1 inh 3%, Pf growth 96h -23%, SARS PLpro yeast -1% and Pf growth 48h -13%.
Screening O=C(CSc1nnnn1-c1ccccc1)CC(=O)Nc1ccc(Cl)cc1 returned NS1 inh 2.5µM*, Pf growth 96h -8%, SARS PLpro yeast -5%, Pf growth 48h -40% and Flu NS1 inh 10.
O=C(N/N=C/c1cc2ccccc2[nH]1)c1ccccc1Cl was read as NS1 inh inconclusive, Pf growth 96h 45%, SARS PLpro yeast -2%, Pf growth 48h 3% and Flu NS1 inh -11.
`Nc1c(C(=O)Nc2ccc3c(c2)OCCO3)nnn1Cc1cccc(F)c1` gave Pf growth 96h 43%, SARS PLpro yeast 10% and Pf growth 48h 31%.
`COc1ccc(Nc2nnc(SCC(=O)c3cc(C)n(CC4CCCO4)c3C)s2)cc1` (configuration not stated) gave NS1 inh inconclusive, SARS PLpro yeast -1%, Pf growth 48h 5.9µM* and Flu NS1 inh 3.
COc1ccc(NS(=O)(=O)c2ccc(NC(=O)c3ccc(N(C)S(C)(=O)=O)cc3)cc2)c(OC)c1 was read as NS1 inh 12%, Pf growth 96h -18%, SARS PLpro yeast 8% and Pf growth 48h inconclusive.
`O=C(O)CC1=C(O)C(=O)N(c2ccccc2)C1c1ccc(Br)cc1` (configuration not stated) gave NS1 inh 7.9µM*, Pf growth 96h 0%, SARS PLpro yeast 6%, Pf growth 48h inconclusive and Flu NS1 inh 26.
`O=C(Cn1cnc([N+](=O)[O-])c1)Nc1ccccc1C(F)(F)F` gave NS1 inh 8%, Pf growth 96h -5%, SARS PLpro yeast 0% and Pf growth 48h 61%.
